# USP30 inh = human USP30 deubiquitinase inhibition. Q70CQ3. purified USP30, Ub-rhodamine cleavage fluorescence. inhibition, % at 25 µM. 5.3% of 47,000 active
# USP28 inh = human USP28 deubiquitinase inhibition. Q96RU2. purified USP28, Ub-rhodamine cleavage fluorescence, 30 min. inhibition, % at 25 µM. 3% of 47,000 active. AID 1645857
# Target sequence (Q96RU2 whole entry, looked up): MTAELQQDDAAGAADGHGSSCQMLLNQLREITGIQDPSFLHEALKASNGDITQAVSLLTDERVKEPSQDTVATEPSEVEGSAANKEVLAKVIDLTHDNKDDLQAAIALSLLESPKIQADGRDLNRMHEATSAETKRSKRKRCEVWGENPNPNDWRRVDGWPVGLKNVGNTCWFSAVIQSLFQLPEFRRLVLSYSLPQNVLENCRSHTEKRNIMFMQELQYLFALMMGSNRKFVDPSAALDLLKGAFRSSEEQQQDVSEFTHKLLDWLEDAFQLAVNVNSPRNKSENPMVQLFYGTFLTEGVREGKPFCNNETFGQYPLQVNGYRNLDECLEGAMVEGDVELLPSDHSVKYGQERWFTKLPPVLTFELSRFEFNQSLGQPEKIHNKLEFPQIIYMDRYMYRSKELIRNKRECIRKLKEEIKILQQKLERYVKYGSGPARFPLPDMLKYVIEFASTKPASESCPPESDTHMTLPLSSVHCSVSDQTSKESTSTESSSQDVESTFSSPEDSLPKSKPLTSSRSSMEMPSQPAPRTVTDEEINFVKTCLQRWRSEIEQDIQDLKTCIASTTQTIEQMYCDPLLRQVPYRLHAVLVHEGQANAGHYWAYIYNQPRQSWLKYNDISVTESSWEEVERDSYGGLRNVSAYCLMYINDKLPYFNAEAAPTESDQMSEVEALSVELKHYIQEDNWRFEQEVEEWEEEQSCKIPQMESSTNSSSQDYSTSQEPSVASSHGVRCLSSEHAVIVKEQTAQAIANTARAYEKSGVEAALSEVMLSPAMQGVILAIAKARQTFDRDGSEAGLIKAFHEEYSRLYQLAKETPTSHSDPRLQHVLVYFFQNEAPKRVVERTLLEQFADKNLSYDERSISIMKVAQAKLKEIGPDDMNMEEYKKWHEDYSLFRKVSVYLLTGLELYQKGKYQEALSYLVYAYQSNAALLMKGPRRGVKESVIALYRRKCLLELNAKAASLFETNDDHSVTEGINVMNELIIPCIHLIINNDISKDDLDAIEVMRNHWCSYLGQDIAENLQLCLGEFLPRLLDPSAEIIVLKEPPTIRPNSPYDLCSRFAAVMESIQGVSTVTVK
# OTUD3 inh = inhibitors of human OTUD3 deubiquitinase; Q5T2D3; purified OTUD3, Ub-rhodamine fluorescence, 2 h; inhibition, % at 25 µM; 0.7% of 47,000 active
# USP17 block = human USP17-like deubiquitinase inhibition; A8MUK1; purified USP17, Ub-rhodamine cleavage fluorescence, 3 h; inhibition, % at 50 µM; 6.5% of 47,000 active; AID 1645855
# * = called active by the depositor; . = no result shown. In the library only some 11% were active in any assay of this set; here they are far more common. Rule as the data show it: active = inhibition above about 30%; inactive = the rest.
SMILES,USP30 inh,USP28 inh,OTUD3 inh,USP17 block
Cc1cc(C[C@@H]2CCC[C@H]2NCc2cn[nH]c2-c2ccccc2)on1,9,4,8,6
COc1ccccc1CC(=O)N1CCC(c2nn(CCN)c3nccnc23)C1 (configuration not stated),35*,5,1,10
Cc1ccc(CN2CCCn3nc(C(=O)NCc4ccc(F)cc4)cc3C2=O)cc1,56*,13,8,38*
CCc1nc(-c2cccc(NC(=O)C3CC(=O)N(c4ccccc4)C3)c2)no1 (configuration not stated),30,8,17,16
O=C(c1ccnc(N2CCCC2)c1)N1CCOC2(CC=CCN(Cc3ccccc3)C2=O)C1 (configuration not stated),3,-5,-1,0
CN=C(N)NCCC/C=C/CCCC(C)CC(C)C1OC(=O)/C=C/C(C)C(O)CC(O)C(C)C(O)CCC(C)C(O)CC2(O)OC(CC(OC(=O)CC(=O)O)CC(O)CC(O)C(C)C(O)/C=C/C1C)CC(O)C2O (configuration not stated),15,53*,6,19
O=C(NCc1cccc(F)c1)c1ccc2c(c1)NC(=O)C1CCCN21 (configuration not stated),-59,-12,-15,48*
Cn1c(=O)c(C2CCCCC2O)nc2c(OCc3ccccc3)nc(N)nc21 (configuration not stated),-46,-10,5,42*
Cn1nc(-c2ccccc2)c2c1C[C@@H]1CN(C(=O)c3cccnc3)C[C@H]21,5,0,6,-9
CCC(Oc1ccccc1OC)C(=O)NC1CCCC1 (configuration not stated),15,10,12,7
COc1ccc(NC(=O)Cn2cc(C(=O)c3ccc(OC)cc3)c(=O)c3cc4c(cc32)OCCO4)cc1,10,7,4,6
COc1ccccc1CNC(=O)c1ccc2c(c1)CCCN2S(C)(=O)=O,19,10,8,5
COc1cc(-c2noc(-c3ccccc3C)n2)ccc1OCC(=O)NC(C)C,33*,9,17,21
CC(C)(C)OC(=O)N1CCC[C@]2(CCC(=O)N2)[C@H]1c1ccc(F)cc1,31*,14,16,12
CCC(C)Nc1nc(N(C)C)nc(-n2cnc(SCCOc3ccc(C)cc3)n2)n1 (configuration not stated),0,0,0,-2
COc1ccccc1/C=C/C(=O)Nc1ccc(Cl)c(S(=O)(=O)Nc2ccccc2OC)c1,9,7,1,3
Cc1cc(C)c(NC(=O)CSC2=C(C#N)C(c3ccc(C)o3)C3=C(CCCC3=O)N2)c(C)c1 (configuration not stated),35*,31*,11,19
CCOc1ccc(CC(=O)NCC(=O)N2CCC3(CC2)NCCc2[nH]cnc23)cc1,9,6,8,10
COc1ccc(NC(=O)CN2C(=O)C(C)N(c3ccc(C)cc3)C2=O)cc1OC (configuration not stated),-6,-2,-5,-8
Cn1nc(CNC(=O)c2ccc3c(c2)OCO3)c2ccccc21,3,1,0,4
O=C1CC(c2ccccc2)Cc2nc(Nc3cc(Cl)cc(Cl)c3)ncc21 (configuration not stated),-5,-9,6,33*
C[C@@H](C(=O)NCc1ccc(F)cc1)N1C(=O)N2CCc3c([nH]c4ccccc34)[C@@]2(C)C1=O,46*,36*,-6,59*
O=S1(=O)NC(C2CCN(Cc3ccc4ccccc4n3)CC2)Nc2ccccc21 (configuration not stated),-117,-28,-19,-9
O=C(C[n+]1cc(-c2ccccc2)n2c1CCC2)c1cccc([N+](=O)[O-])c1,31*,15,15,-11
CC(C)(C)C(=O)CSc1nnc(-c2ccccn2)s1,25,9,6,8
SMILES,USP30 inh,USP28 inh,OTUD3 inh,USP17 block
COc1ccc(CC(=O)N2CCN(c3ccc(Nc4ccccn4)nn3)CC2)cc1,0,37*,-6,.
O=C(COc1ccc(N2CC(C(=O)NCc3ccc4c(c3)OCO4)CC2=O)cc1)Nc1ccc(Cl)cc1 (configuration not stated),15,5,10,36*
Cc1cccc(NC(=O)CSc2nnc(-c3n[nH]c4c3CCC4)n2N)c1,28,14,14,63*
CCc1cc(C(=O)Nc2ccc(C3CCc4nncn4C3)cc2)on1 (configuration not stated),22,34*,6,0
CSc1ccccc1NC(=O)c1ccc(-n2cccn2)nn1,41*,13,9,62*
Cc1ccccc1C(=O)N1CCCCC1CCN1CCCC1 (configuration not stated),2,5,5,4
CCN1C(=O)c2cccnc2Sc2cc(NC(=O)CCc3cccc(OC)c3)ccc21,-55,44*,-18,4
COc1ccc(C(=O)Nc2cccc(S(=O)(=O)NC3=NCCCCC3)c2)cc1,-9,40*,-9,-4
Cc1nn(-c2nc3ccccc3[nH]2)c2c1C(c1ccsc1)CC(=O)N2 (configuration not stated),14,-3,3,45*
O=C(c1cncnc1)N1CCCC(c2ncc(Cc3cccc(Cl)c3)o2)C1 (configuration not stated),23,8,8,2
CCN1CC2(CC1=O)CN(C(C)=O)CCN(C(=O)Cc1ccccc1)C2 (configuration not stated),27,6,20,15

# Source: PubChem (Buhrlage Lab, Dana-Farber Cancer Institute and Novartis Institutes for BioMedical Research (Cambridge, Mass))
